Consider 17 compounds from PubChem BioAssay (NCI).

This is part of a sample that, as a whole, favours compounds with a hit. Of some 83,000 tested, about 20% had one in any assay.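 Cell lines were cultured in 96-well plates, exposed to a single compound concentration, and assessed for percent growth 48 hours later.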 Values without a mark were called inactive. The source made the active and inactive calls. How the source made its calls: active means growth percent below 10; inactive means the rest.

Common to all, as to experiment: NCI-60 one-dose screen, 48 h (100 = growth as untreated, 0 = no growth, -100 = all killed)
The test system of one assay is NCI-H226 lung. The note with it: 10 µM.
The subject of another assay is NCI-H322M lung. Particulars: 10 µM unless noted.
The subject of the next assay is NCI-H460 lung. Particulars: 10 µM unless noted.
In the next assay the test system is NCI-H522 lung. The note with it: 10 µM.
For the next assay, the system named is A549/ATCC NSCLC. The note with it: 10 µM unless noted.
Another assay concerns 786-0 renal. Particulars: 10 µM unless noted.
The next assay concerns COLO 205 colon. Particulars: 10 µM unless noted.
The subject of the next assay is HOP-62 NSCLC. The note with it: 10 µM unless noted.
The test system of the next assay is HOP-92 NSCLC. Particulars: 10 µM unless noted.

Turning to `CSC1=CC(=O)c2ccccc2C1=O`, the growth with NCI-H226 lung is 89.2%; with NCI-H322M lung, 107%; with NCI-H460 lung, 95.6%; in the assay with NCI-H522 lung, 18.5%; in the assay with A549/ATCC NSCLC, 99.1%; in the assay on 786-0 renal it was 106%. Also, in the assay with COLO 205 colon, the growth is 101%.

On to `Cc1cc(Cl)c2c(Cl)ccc(Cl)c2n1`, for which the growth in the assay with NCI-H226 lung was 110%; in the assay with HOP-62 NSCLC it was 102%; in the assay on NCI-H460 lung, 111%; with HOP-92 NSCLC, 93.7%; in the assay on NCI-H522 lung it was 83%; in the assay with A549/ATCC NSCLC, 95.4%. The values for the growth in the assay with 786-0 renal and in the assay on COLO 205 colon were 101% and 114%, respectively.

`CN1CCc2c(Sc3ccc(C(=O)NO)cc3)c3ccccc3n2C1`: the growth in the assay with NCI-H226 lung was 62.1%; in the assay with NCI-H322M lung, 67.8%; in the assay on HOP-62 NSCLC, 66.8%; with HOP-92 NSCLC, 52.6%; in the assay on A549/ATCC NSCLC it was 52.1%; with 786-0 renal it was 75.3%.

In the case of `CC(C)(C)CC(C)(C)N(CSc1ccc(Cl)cc1)CSc1ccc(Cl)cc1`, the growth was 45.2% in the assay with NCI-H226 lung; 83.4% with HOP-62 NSCLC; 42.9% with NCI-H460 lung; 23.3% with HOP-92 NSCLC; -4.63% (active) in the assay on NCI-H522 lung; 10.6% with A549/ATCC NSCLC. For the same compound, the growth with 786-0 renal is 41%; in the assay with COLO 205 colon, 75.6%.

Take `CCCCCCCCCCCCCCCC[N+]1(C)CCOCC1`: the growth with NCI-H226 lung is 48.4%; in the assay with NCI-H322M lung it was 37.1%; with NCI-H460 lung, 4.21% (active); in the assay on HOP-92 NSCLC, -15.3% (active); in the assay with NCI-H522 lung, -24.8% (active); in the assay on A549/ATCC NSCLC, 24.3%. Further, the figures for the growth with 786-0 renal and in the assay on COLO 205 colon were 5.35% (active) and -92.3% (active), respectively.

In the case of `Brc1ccc(Br)nn1`, the growth is -26.8% (active) in the assay with NCI-H226 lung; -97.4% (active) with NCI-H322M lung; -21.9% (active) with NCI-H460 lung; -64.7% (active) with HOP-92 NSCLC; -33.2% (active) in the assay on NCI-H522 lung; 5.91% (active) in the assay on A549/ATCC NSCLC. In addition, the growth in the assay with 786-0 renal is -81% (active); in the assay on COLO 205 colon it was -92.5% (active).

On to `CCCC1=NNC(=O)C1`, for which the growth with NCI-H226 lung was 108%; in the assay on HOP-62 NSCLC, 99%; in the assay with NCI-H460 lung, 109%; with HOP-92 NSCLC, 90.7%; in the assay with NCI-H522 lung, 94%; in the assay on A549/ATCC NSCLC, 95.9%. In addition, the values for the growth in the assay on 786-0 renal and in the assay on COLO 205 colon were 95.8% and 99.3%, respectively.

In the case of `COc1c(Cl)ccc2c(-c3nc4cc(Cl)c(F)cc4s3)cc(=O)oc12`, the growth is 94.8% in the assay with NCI-H226 lung; 106% in the assay on NCI-H322M lung; 86.6% with HOP-62 NSCLC; -78.2% (active) in the assay with NCI-H522 lung; 78% in the assay with A549/ATCC NSCLC; -43.3% (active) in the assay with 786-0 renal. Moreover, the growth in the assay with COLO 205 colon was 124%.

Regarding `COc1ccc(-c2c3c(N)c4c(nc3nc3c2c(C)nn3-c2ccccc2)CCCCC4)cc1`, the growth is 99.4% with NCI-H226 lung; 84.6% in the assay with HOP-62 NSCLC; 82.8% in the assay with NCI-H460 lung; 32.2% with HOP-92 NSCLC; 50.2% with NCI-H522 lung; 81.3% in the assay with A549/ATCC NSCLC. Moreover, the growth in the assay on 786-0 renal is 79.2%; in the assay on COLO 205 colon, 74.3%.

For `NC(=O)c1cc(I)ccc1NC(=O)COc1ccc(Cl)cc1Cl`, the growth with NCI-H226 lung was 103%; in the assay on NCI-H322M lung, 98.5%; with HOP-62 NSCLC, 87.2%; in the assay on NCI-H522 lung, 75.7%; with A549/ATCC NSCLC, 90.4%; in the assay with 786-0 renal, 89.9%. Further, the growth in the assay with COLO 205 colon was 101%.

Regarding `CC(C)NCC(O)COc1ccc(CCOCC2CC2)cc1` (stereo not drawn), the growth in the assay on NCI-H226 lung is 90.7%; with NCI-H322M lung, 106%; in the assay with HOP-62 NSCLC, 104%; in the assay on NCI-H522 lung, 118%; in the assay with A549/ATCC NSCLC, 99.5%; in the assay on 786-0 renal it was 100%. Further, the growth in the assay with COLO 205 colon is 116%.

`Cc1ccc(S(=O)(=O)N(c2ccc(Cl)cc2)c2ccc(Br)cc2C(=O)O)cc1`: the growth with NCI-H226 lung is 97.7%; in the assay with NCI-H322M lung it was 114%; in the assay on HOP-62 NSCLC it was 105%; in the assay on NCI-H460 lung, 107%; in the assay on NCI-H522 lung, 102%; in the assay with A549/ATCC NSCLC it was 105%. For the same compound, the growth was 114% in the assay on 786-0 renal and 116% with COLO 205 colon.

Regarding `NC(=O)c1cc(Cl)ccc1NC(=O)COc1ccccc1`, the growth in the assay on NCI-H226 lung is 90.5%; with NCI-H322M lung it was 46.7%; with HOP-62 NSCLC it was 46.7%; in the assay with NCI-H460 lung, 29.6%; with NCI-H522 lung, 44.2%; with A549/ATCC NSCLC, 52.8%. For the same compound, the growth is 60.1% in the assay on 786-0 renal and 25.4% in the assay on COLO 205 colon.

As for `Cc1nc(NC(=O)COc2cccc(/C=C3\COc4ccccc4C3=O)c2)sc1C`, the growth in the assay with NCI-H226 lung was 83.2%; in the assay with NCI-H322M lung, 58.6%; in the assay on HOP-62 NSCLC, 71.9%; in the assay on HOP-92 NSCLC, -20.3% (active); with NCI-H522 lung it was -49.6% (active); with A549/ATCC NSCLC it was 30.1%. Further, the growth in the assay on 786-0 renal was 72.1%; with COLO 205 colon it was 16.6%.

As for `COc1cc(/C=C/C(=O)C2=C(/C=C/c3ccc(O)c(OC)c3)NC(=O)NC2c2ccc(O)c(OC)c2)ccc1O` (stereo not drawn), the growth was 91.8% in the assay on NCI-H226 lung; 102% in the assay on NCI-H322M lung; 123% in the assay with HOP-62 NSCLC; 89.1% in the assay with NCI-H460 lung; 78.9% in the assay on A549/ATCC NSCLC; 100% with 786-0 renal.

Take `COc1ccc(OC)c2ncccc12`: the growth with NCI-H226 lung was 95.8%; in the assay with HOP-62 NSCLC it was 90.2%; in the assay on NCI-H460 lung, 108%; in the assay with HOP-92 NSCLC, 72.2%; with NCI-H522 lung, 84%; with A549/ATCC NSCLC, 108%. The growth with 786-0 renal was 102%; with COLO 205 colon, 106%.

For the compound `Cn1c2ccccc2c2nn(C(=O)c3ccccc3)c(=O)nc21`, the growth with NCI-H226 lung is 96.2%; in the assay on NCI-H322M lung, 99.6%; in the assay with HOP-62 NSCLC it was 115%; with NCI-H460 lung it was 105%; in the assay on NCI-H522 lung it was 99%; in the assay with A549/ATCC NSCLC, 116%. The growth was 107% in the assay on 786-0 renal and 118% with COLO 205 colon.
